Test results taken from PubChem BioAssay AID651724 (National Center for Advancing Translational Sciences (NCATS), 2012).
The campaign covered roughly 340,000 compounds. About 1,700 (0.5%) were called active. Another 2% or so got no clear call; they are omitted. The entries come from a sample that favours actives as a whole. Unmarked numbers belong to inactive results. Rule as the data show it: active = activity change below about -65%; inconclusive = mostly about -30% to -63%; inactive = weaker than that.

Each compound was assayed on CtBP / adenovirus E1A interaction (AlphaScreen) (assay: qHTS Assay for Inhibitors of the CtBP/E1A Interaction). Conditions: AlphaScreen GST-E1A/His-CtBP binding, 1536-well; hits give low values.
Procedure, shortened: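 Homogeneous bead-based format: GST-tagged E1A captured on glutathione donor beads, His-tagged CtBP on nickel acceptor beads; compounds precede bead addition by 2 h at 37 °C.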
% is scaled to controls: 0 for no effect and ±100 for the full control effect.

Point of comparison: `O=C(NCCCc1ccccc1)C(=O)NCC1OCCN1S(=O)(=O)c1ccccc1` (stereo unspecified), activity change 22.6%. Against it:
- C#Cc1ccc(NC(=O)C2(C)CCN2C(=O)Cc2ccc(-c3ccccc3)cc2)cc1 (stereo unspecified) — lower, 0.392%
- O=C(Cn1ncc2c3ccccc3n(Cc3ccccc3)c2c1=O)NCc1ccccn1 — lower, -0.706%
- Cc1ccc(Cn2c(C)c3cnn(CC(=O)NCc4ccccn4)c(=O)c3c2C)cc1 — lower, -24.7%
- CCc1nc2c(OCc3ccc(C(=O)OC)cc3)cccn2c1N(C)C(=O)C(C)C — lower, 0.85%
- CC(=O)Nc1cccc(-c2cc(NC=O)c3ncc(-c4ccc(F)c(Cl)c4)n3c2)c1 — lower, 6.58%
- Oc1ccc(-c2nc3ccccc3nc2-c2ccc(O)cc2O)c(O)c1 — lower, -12.2%
- COc1ccccc1N1CCN(/N=C/c2ccc(O)cc2O)CC1 — lower, -7.8%
- CC(C)n1ncc2c(C(=O)N3CCN(Cc4cccs4)CC3)cc(C3CC3)nc21 — lower, -9.59%
- COc1cc(NC(=O)c2cc(-c3ccc(F)cc3OC(C)C)n[nH]2)cc(OC)c1OC — lower, -4.63%
- C[C@H]1CN([C@@H](C)CO)S(=O)(=O)c2ccc(Br)cc2O[C@H]1CN(C)C(=O)c1cnccn1 — lower, 0.784%
- Cc1cc(C(=O)N/N=C/c2ccccn2)c2ccccc2n1 — lower, -14.7%
- O=C(N/N=C/c1ccccn1)C12CC3CC(CC(C3)C1)C2 — lower, 1.59%
- COc1ccc(-c2ccc(CN3C(CC(C)C)C(=O)N(Cc4cn(CC5CCCCC5)nn4)CCS3(=O)=O)cc2)cc1 (stereo unspecified) — lower, -0.831%
- Cc1ccc(S(=O)(=O)N2CCC(=O)N([C@H](COCc3ccccc3)C(C)C)CC2)cc1 — lower, 3.58%
- CC(C)(C)Cc1c(C2CCCCC2)nc2ccc(Br)cn12 — lower, 10.7%
- Cc1ccc(C(=O)NC(=S)NCCN2CCOCC2)cc1 — lower, -5.38%
- COc1cccc(NC(=S)NCCCN2CCOCC2)c1 — lower, 5.66%
- Nc1cccc(-c2cncc(N3CCN(Cc4ccccn4)CC3)n2)c1 — lower, 1.71%
- Cc1ccc(S(=O)(=O)CC(=O)Nc2c(C)n(C)n(-c3ccccc3)c2=O)cc1 — lower, -13.1%
- Cc1ccccc1OCCC(=O)Nc1c(C)n(C)n(-c2ccccc2)c1=O — lower, -0.0402%
- COc1ccc(CC(N)c2csc(NC(=O)Nc3ccc(C(C)C)cc3)n2)cc1 (stereo unspecified) — lower, -13.2%
- Cc1cc(F)ccc1S(=O)(=O)N1CCCOC1CNC(=O)C(=O)NCCC1=CCCCC1 (stereo unspecified) — lower, 22.2%
- COc1ccc([C@H]2CC(=O)C[C@@H](CCn3cc(CC4CCCC4)nn3)O2)cc1 — lower, -3.9%
- CC1(C(=O)NS(=O)(=O)c2ccc(Cl)cc2)CCN1C(=O)CC1CCCC1 (stereo unspecified) — lower, 2.24%
- CN[C@H]1C[C@H]2c3cc(Oc4ccccc4C)ccc3CCN2C(=O)[C@H]1[C@H](C)O — lower, -12.1%
- CCOc1ccc(N2C(=O)CSC2=NC#N)cc1 — lower, -0.654%
- CCOc1cc(/C=N/n2cnnc2)c(Br)cc1O — lower, -6.92%
- Cc1ccccc1-c1csc(C(O)c2cccc(Cl)c2)n1 (stereo unspecified) — lower, 3.42%
- CN(C(=O)CN1CCN(c2cc(-c3ccc(OCc4ccccc4)cc3)ncn2)CC1)c1ccccc1 — lower, 0.325%
- COc1ccc2cc1Oc1ccc(cc1)C[C@H]1c3cc(c(OC)cc3CCN1C)Oc1c(O)c(OC)cc3c1[C@H](C2)N(C)CC3 — lower, -4.43%
- COc1cc(C(=O)CCc2ccc3c(c2)OCO3)cc(OC)c1OC — lower, 2.78%
- COc1ccccc1CNc1nc(Nc2ccccc2Cl)c2sccc2n1 — lower, -5.37%
- NC(c1csc(NC(=O)Nc2cccc(C(F)(F)F)c2)n1)C1CCCCC1 (stereo unspecified) — lower, -2.68%
- CC1(C)OC(=O)C2=C(C[C@@H](C3CC3)O[C@H]2CCc2cccc(Cl)c2)O1 — lower, 11.1%
- CCCNC(=O)C1(C)CCN(Cc2csc(-c3ccc(Cl)cc3)n2)C1 (stereo unspecified) — lower, -2.56%
- Oc1ccc(/C=N/Nc2ccc(C(F)(F)F)cn2)cc1O — lower, -14%
- COc1cccc(/C=N/Nc2ccc(S(=O)(=O)Nc3ccccc3C(=O)O)cc2[N+](=O)[O-])c1O — lower, -15.4%
- CC(C)c1cccc(C(C)C)c1Nc1cn[nH]c1 — lower, -13.7%
- COCCCNc1ccn2nc(-c3ccc(CC(C)C)cc3)cc2n1 — lower, 4.88%
- COc1ccc(CN2CCC(C)(Oc3cccc(F)c3)C2)c2ccccc12 (stereo unspecified) — lower, -13.7%
- CCC(C(=O)OCCN(CC)CC)c1ccccc1 (stereo unspecified) — lower, -0.583%
- CCOc1cc2ccccc2cc1C(=O)Nc1ccccn1 — lower, -7.02%
- Cc1nc2c(OCc3ccc(Cl)cc3)cccn2c1N(C)Cc1cccs1 — lower, -7.51%
- CC1CCCC(NC(=O)COC(=O)c2ccccc2C(=O)N(C)C2CCCCC2)C1C (stereo unspecified) — lower, -2.61%
- Cc1c(NC(=O)COC(=O)/C=C/c2cccc(F)c2)c(=O)n(-c2ccccc2)n1C — lower, 0.516%
- CCOc1ccc(CCN2C(=S)N([C@@H](CC(C)C)CN3CCC[C@@H]3CN3C(=S)NC[C@@H]3Cc3ccc(O)cc3)C[C@@H]2CC(C)C)cc1 — lower, -10.9%
- CC(=O)Nc1cccc(-c2ccnc3c2CC(C)(C(=O)NCc2ccco2)O3)c1 (stereo unspecified) — lower, -10.5%
- NC(=O)N/N=C\c1cccs1 — lower, -12.4%
- S=c1[nH]nc(-c2cccs2)n1/N=C/c1cccs1 — lower, 0%
- C=CCC[C@@H](CCCCC)OC(=O)/C=C/[C@@H](O)[C@H](O)C[C@H](O)CC=C — lower, -9.7%
- COc1ccc(C(C(=O)NCc2ccccc2)n2c(=O)c(-c3ccccc3)nc3ccccc32)cc1 (stereo unspecified) — lower, 0%
- O=C(COc1ccccc1F)NC1CC1 — lower, 8.72%
- O=C(NCCN1C(=O)C2C3C=CC(C3)C2C1=O)Nc1ccccn1 (stereo unspecified) — lower, -15.4%
- CSCCC(NC(=O)c1ccco1)C(=O)Nc1cc(C)ccn1 (stereo unspecified) — lower, 0.873%
- CC1CCN(S(=O)(=O)c2nnc(NC(=O)COc3ccccc3F)s2)CC1 — lower, 1.46%
- CCOC(=O)N1CCN(C(=O)C(C)NC(=O)c2ccco2)CC1 (stereo unspecified) — lower, -2.35%
- O=C(CN1C(=O)C2C3C=CC(C3)C2C1=O)NCCc1ccccc1Cl (stereo unspecified) — lower, 12.6%
- CCOC(=O)c1cc(-c2sc(NC(=O)c3ccccc3)nc2C)n(Cc2ccccc2)n1 — lower, 0.44%
- CN1OC[C@@H]2CN(S(=O)(=O)c3cccc(C(F)(F)F)c3)[C@H](c3ccc(-c4cc5ccccc5o4)cc3)C[C@@H]21 — lower, -21.8%
- CCCCC(=O)N(C)c1c(CC)nc2c(OCc3ccc(S(C)(=O)=O)cc3)cccn12 — lower, 0.375%
- COc1cccc(OCc2cc(/C=N/NC(=O)c3nc(Cl)c(Cl)c(N)c3Cl)ccc2OC)c1 — lower, 7.69%
- COc1cc(/C=N/NC(=O)CNC(=O)c2ccncc2)ccc1OC(C)=O — lower, -2.8%
- O=C(NCc1cccnc1)c1cc(C2CCCN(C(=O)CCCc3ccccc3)C2)on1 (stereo unspecified) — lower, 0.406%
- CCN(CC)C(=O)C1=C(C)N(Cc2ccccc2)C(=O)C(CC(=O)NC(c2ccccc2)c2ccccc2)C1 (stereo unspecified) — lower, -5.91%
- CCCOc1ccc(F)cc1-c1cc(C(=O)NCc2ccc(F)cc2)[nH]n1 — lower, 0%

With `Cc1c2cnn(CC(=O)NCc3ccccn3)c(=O)c2c(C)n1Cc1ccc(Cl)cc1` the activity change was -67.4% (active).
In the case of `Cc1nc2ccccc2nc1N/N=C/c1ccc(O)cc1O`, the activity change is reported as -92.6% (active).
In the case of `S=C(NN=Cc1ccccn1)Nc1ccccn1`, the activity change is reported as -73.6% (active).
`CCOc1cccc(/C=N/NC(=S)NCCN2CCOCC2)c1O` was tested, and the activity change was -80.7% (active).
In the case of `Cc1c(NC(=O)CSc2cccc3cccnc23)c(=O)n(-c2ccccc2)n1C`, the activity change is reported as -87.1% (active).
For `O=C(NCCCn1ccnc1)C(=O)NCC1OCCN1S(=O)(=O)c1cc(F)ccc1F` (stereo unspecified), the activity change was -71.2% (active).
For `CCOc1cccc(/C=N/N2C(=O)CSC2=S)c1O`, the activity change was -92.9% (active).
For `COc1c(O)ccc2c1CN1CCc3cc4c(cc3C1C2)OCO4` (stereo unspecified), the activity change was -66.6% (active).
In the case of `COc1cccc(/C=N/Nc2ncc(C(F)(F)F)cc2Cl)c1O`, the activity change is reported as -98.2% (active).
With `CCN(CC)CCOc1ccc2c(c1)C(=NNC(=O)c1ccccn1)c1cc(OCCN(CC)CC)ccc1-2` the activity change was -70.2% (active).
In the case of `Cc1n[nH]c(=O)nc1N/N=C/c1cccs1`, the activity change is reported as -89.5% (active).
In the case of `O=C(COc1ccccc1F)Nc1nc(-c2ccccn2)cs1`, the activity change is reported as -89% (active).
In the case of `CC(NC(=O)c1ccco1)C(=O)Nc1nc(-c2ccccn2)cs1` (stereo unspecified), the activity change is reported as -88.4% (active).
For `O=C(CN1C(=O)C2C3C=CC(C3)C2C1=O)Nc1nc(-c2ccccn2)cs1` (stereo unspecified), the activity change was -80.4% (active).
With `COc1ccc(/C=N\NC(=O)c2sc(N)nc2C)cc1OC` the activity change was -68.1% (active).
